Results published in PubChem BioAssay AID624404 (Broad Institute, 2012).
Screen size: about 1,800 compounds; about 710 (39%) were called active. Roughly 28% stayed inconclusive and do not appear here.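 Rule for the calls: active = luciferase signal rise whose fitted curve crosses a set activity limit at or below the top valid tested dose; inconclusive = flat fit with 30 to 70% rise, or poor fit; inactive = signal falling, flat within 30%, or crossing above top dose.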 Not all results are given here. Measured potencies and affinities stand elsewhere.

Assay: reporter signal increase, D54 LucT cells – cell-based, luminescence, cherry pick, counter-screen for N-linked glycosylation inhibitor project, dose response (AID 624404);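 note: 0% = median neutral control signal and 100% = twice that signal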
Conditions: D54 LucT luciferase reporter counterscreen, 24 h; series mostly up to 19.5 µM; activity increase (luciferase signal): at the top concentration
In the case of `FC(F)(F)c1nnc2c(Sc3ccc(Cl)cc3)nc3ccccc3n12`, the “activity increase (luciferase signal)” value is reported as -57% (inactive).
With `CCN(CC)CCCNc1cc(C)c(C#N)c2nc3ccccc3n12` the “activity increase (luciferase signal)” value was -16.2% (inactive).
In the case of `Cc1nnc2c(NCCC(C)C)nc3ccccc3n12`, the “activity increase (luciferase signal)” value is reported as 38.9% (inactive).
In the case of `Cc1cc([N+](=O)[O-])ccc1Nc1nc2ccccc2n2cnnc12`, the “activity increase (luciferase signal)” value is reported as 0.819% (inactive).
For `Cc1ccc(NC(=O)c2cc(S(=O)(=O)N(C)C)ccc2N2CCCC2)cc1F`, the “activity increase (luciferase signal)” value was 18.8% (inactive).
In the case of `COc1ccc(S(=O)(=O)Nc2c(C(=O)O)[nH]c3ccc(OC)cc23)c(OC)c1`, the “activity increase (luciferase signal)” value is reported as 26.5% (inactive).
With `COc1cc(-c2noc(C)c2/C=C/c2ccc(OC(C)=O)cc2)cc(OC)c1OC` the “activity increase (luciferase signal)” value was 11.2% (inactive).
In the case of `COc1cc(NC(=O)c2cc(-c3ccccc3)nc3c2cnn3C(C)C)cc(OC)c1OC`, the “activity increase (luciferase signal)” value is reported as -29.9% (inactive).
With `NC(=O)c1cccc(Nc2nc(C(N)CCc3ccccc3)cs2)n1` (centres undefined) the “activity increase (luciferase signal)” value was 7.8% (inactive).
With `CCOC(=O)C1CCN(S(=O)(=O)Cc2ccccc2)CC1` the “activity increase (luciferase signal)” value was 46% (inactive).
With `O=C1CCCC2=C1C(c1ccco1)Nc1ccc(C(=O)c3ccccc3)cc1N2` (centres undefined) the “activity increase (luciferase signal)” value was 41.2% (inactive).
In the case of `CCCn1c2ccccc2c2cnn(CC(=O)NC3CCCC(C)C3C)c(=O)c21` (centres undefined), the “activity increase (luciferase signal)” value is reported as -3.18% (inactive).
With `CCOc1ccccc1NC(=O)CN(c1ccc(OC)cc1)S(=O)(=O)c1c(C)noc1C` the “activity increase (luciferase signal)” value was 52.5% (inactive).
In the case of `COc1ccc(OC)c(N(CC(=O)Nc2cccnc2)S(=O)(=O)c2ccc(C)cc2)c1`, the “activity increase (luciferase signal)” value is reported as 4.3% (inactive).
For `COc1ccc(N(CC(=O)Nc2cc(Cl)ccc2OC)S(=O)(=O)c2c(C)noc2C)cc1`, the “activity increase (luciferase signal)” value was -20.4% (inactive).
With `CN(C)Cc1c(O)ccc2c1O/C(=C\C=C\c1ccccc1)C2=O` the “activity increase (luciferase signal)” value was 31.8% (inactive).
With `O=C(CCl)N1CCCC1c1ccc2c(c1)OCCO2` (centres undefined) the “activity increase (luciferase signal)” value was -11.8% (inactive).
With `COc1ccc(/C=N/NC(=O)c2ccc(COc3ccccc3Cl)o2)c(OC)c1C` the “activity increase (luciferase signal)” value was 27.4% (inactive).
For `CC(C)C(=O)Nc1ccc(C(=O)N/N=C/c2cc(Br)cc(Br)c2O)cc1`, the “activity increase (luciferase signal)” value was 11.7% (inactive).
For `Cc1cc2nnc(SCC(=O)NCc3cccs3)n2c2ccccc12`, the “activity increase (luciferase signal)” value was 45.3% (inactive).
With `CNC(=O)c1cccc2nc3ccccc3nc12` the “activity increase (luciferase signal)” value was -11.8% (inactive).
For `CCOC(=O)c1ccc(Oc2cc(C)nc(SC)n2)cc1`, the “activity increase (luciferase signal)” value was -2.48% (inactive).
For `Cc1cc(C)c(C)c(OC(=O)c2sc(Cl)nc2C)c1`, the “activity increase (luciferase signal)” value was -28.2% (inactive).
In the case of `CCOC(=O)c1ccc(N=c2sc(C(=O)OC)cc(=O)n2Cc2ccco2)cc1`, the “activity increase (luciferase signal)” value is reported as -0.7% (inactive).
With `CCn1cc([N+](=O)[O-])c(C(=O)Nc2nc(-c3ccc(C)c(C)c3)c(C)s2)n1` the “activity increase (luciferase signal)” value was -9.26% (inactive).
For `COc1cccc(Oc2ccc(C(F)(F)F)cc2NC(=O)CN2C(=O)NC3(CCCC3)C2=O)c1`, the “activity increase (luciferase signal)” value was 19.9% (inactive).
With `COC(=O)c1cc(OC)c(OC)cc1NC(=S)NC(=O)c1ccco1` the “activity increase (luciferase signal)” value was 17.6% (inactive).
With `c1ccc(CNc2nc(NCCc3ccncc3)c3sccc3n2)cc1` the “activity increase (luciferase signal)” value was -4.58% (inactive).
In the case of `CN(C)CCOc1nc(-c2ccccc2)nc2c1oc1ccccc12`, the “activity increase (luciferase signal)” value is reported as 14.3% (inactive).
In the case of `CCN(CC)CCCNc1nc2ccccc2c2nc(-c3ccncc3)nn12`, the “activity increase (luciferase signal)” value is reported as -2.43% (inactive).
In the case of `Cc1cc(NCCCN(C)C)n2c(nc3ccccc32)c1C#N`, the “activity increase (luciferase signal)” value is reported as -10.7% (inactive).
In the case of `CN(C)CCCNc1c2c(nc3ccccc13)CCC2`, the “activity increase (luciferase signal)” value is reported as 0% (inactive).
With `O=C(CSc1ncnc2nc[nH]c12)c1ccc([N+](=O)[O-])cc1` the “activity increase (luciferase signal)” value was -6.76% (inactive).
In the case of `COc1cc(C(=O)OCC(=O)c2cc(C)n(C)c2C)cc(OC)c1OC`, the “activity increase (luciferase signal)” value is reported as 13.5% (inactive).
In the case of `COc1cc(COCC(O)CN2CCN(CCN3C(=O)c4cccc5cccc(c45)C3=O)CC2)cc(OC)c1OC` (centres undefined), the “activity increase (luciferase signal)” value is reported as -1.72% (inactive).
In the case of `C=CCOc1ccc2nc(NC(=O)OC)[nH]c2c1`, the “activity increase (luciferase signal)” value is reported as 11.3% (inactive).
For `Cc1noc2ncnc(Sc3ccccc3Cl)c12`, the “activity increase (luciferase signal)” value was 39.8% (inactive).
With `CCc1nn2c(N(C)CCO)cc(C)nc2c1-c1ccc(F)cc1` the “activity increase (luciferase signal)” value was 3.57% (inactive).
In the case of `OC1CCCN(Cc2c3ccccc3cc3ccccc23)C1` (centres undefined), the “activity increase (luciferase signal)” value is reported as 36% (inactive).
For `CN(C)CCNC(=O)c1cccc2nc3c(ccc4ccccc43)nc12`, the “activity increase (luciferase signal)” value was 34.8% (inactive).
With `CCOC(=O)c1cnc2c(C)cc(C)cc2c1NCCCN1CCOCC1` the “activity increase (luciferase signal)” value was 34.1% (inactive).
For `CCOC(=O)c1cc2sccc2n1CC(=O)N1CCc2ccccc21`, the “activity increase (luciferase signal)” value was 38.1% (inactive).
With `COc1cc(-c2noc(C)c2/C=C/c2ccc(N)cc2)cc(OC)c1OC` the “activity increase (luciferase signal)” value was 4.57% (inactive).
In the case of `Cc1ccc(Nc2nnc(SCC(=O)Nc3ncc(S(=O)(=O)c4ccc([N+](=O)[O-])cc4)s3)s2)cc1`, the “activity increase (luciferase signal)” value is reported as 35.6% (inactive).
In the case of `CCOC(=O)c1c(C)oc2c(F)c(F)c(F)c(F)c2c1=O`, the “activity increase (luciferase signal)” value is reported as -70.7% (inactive).
For `CNc1ccc(Br)cc(C(=O)/C=C/c2cccc(OC)c2OC)c1=O`, the “activity increase (luciferase signal)” value was 17.9% (inactive).
In the case of `CCOc1ccc2c(c1)C(=NNC(=O)c1ccncc1)c1cc(OCC)ccc1-2`, the “activity increase (luciferase signal)” value is reported as -20.8% (inactive).
With `COC(=O)c1ccc2c(=O)n(Cc3ccco3)c(SCC(=O)Nc3cc(C)on3)nc2c1` the “activity increase (luciferase signal)” value was -15.7% (inactive).
With `COc1ccc(C(=O)CSc2nn3c(=O)c(C(C)(C)C)nnc3s2)cc1` the “activity increase (luciferase signal)” value was 22.2% (inactive).
In the case of `CCN(CC)C(=O)CSc1nc2c(sc(=S)n2-c2ccccc2)c(=O)n1Cc1ccco1`, the “activity increase (luciferase signal)” value is reported as -39.3% (inactive).
With `CCOC(=O)c1ccc(/C=C2/C=C(c3ccccc3)N(c3ccc(Cl)c(C(=O)O)c3)C2=O)cc1` the “activity increase (luciferase signal)” value was -17% (inactive).
For `Cc1ccc(Cl)cc1N1CCN(S(=O)(=O)c2ccc(-c3ccc(=O)[nH]n3)o2)CC1`, the “activity increase (luciferase signal)” value was 30.2% (inactive).
For `Cn1c(N)c(C(=O)COC(=O)c2cc(S(=O)(=O)N3CCOCC3)ccc2F)c(=O)n(C)c1=O`, the “activity increase (luciferase signal)” value was 4.76% (inactive).
In the case of `CCCn1c(=N)n(CC(=O)c2ccc([N+](=O)[O-])cc2)c2ccccc21`, the “activity increase (luciferase signal)” value is reported as 58.5% (inactive).
